This passage reports outcome and AC50 results from PubChem BioAssay (EPA / NIEHS).

Structures are written as SMILES. Records with an inconclusive call do not appear. The source made the active and inactive calls. How the source made its calls, unless noted: active means hit-call score of the fitted dose curve at least 0.9, where 1 is the maximum; inconclusive means response in the unintended direction; inactive means score below 0.9.

For orientation: AC50 means the concentration at which the activity in the assay is half-maximal.

A short description of test [1]: CCTE_Padilla_ZF_144hpf_TERATOSCORE: (Legacy) CCTE's 144 Hour Post-fertilization zebrafish Assay Teratoscore, Padilla Lab (AID 2283679; active means hit-call score of the fitted dose curve at least 0.9, where 1 is the maximum; inactive means score below 0.9;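 on AC50: zebrafish embryos with chorions exposed by immersion from 6-8 hpf to 5 dpf with daily renewal; teratogenicity score from eye scoring of death hatching and malformations at 144 hpf; higher score means more developmental defects relative to DMSO baseline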). The essentials:
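Larvae scored by eye at 144 hpf for death, hatching and malformations after a day in clean Hanks'. Before that, daily-renewed exposure at 80 uM (0.4% DMSO, 26C) from roughly 6-8 hpf through 5 dpf, 4 embryos per chemical.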

Test [2] in a line: Tanguay_ZF_120hpf_ActivityScore_legacy: (Legacy) Oregon State University Tanguay Lab 120 Hour Post-fertilization zebrafish Assay Score for Activity (AID 2283742).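 On AC50: dechorionated Tropical 5D wild-type zebrafish embryos held singly per well.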 The essentials:
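Binary scoring of mortality and morphology by brightfield at 24 and 120 hpf, summarised into one activity score from 18 components relative to DMSO. Wild-type Tropical 5D zebrafish, chorion removed at 4 hpf, static exposure 6–120 hpf, 28 °C.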

Test [3] can be described thus: STM_H9_OrnithineISnorm_perc: Stemina devTOX quickPredict H9 human embryonic stem cell (hESC)-based Assay for Ornithine (ORN) Metabolite Biomarker, Normalized (AID 2283712; active means hit-call score of the fitted dose curve at least 0.9, where 1 is the maximum; inactive means score below 0.9;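 further: ornithine released into spent medium during last day measured by mass spectrometry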). The gist of the method: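 UPLC-HRMS readout: endogenous ornithine EIC area / 13C-ORN internal standard, then % of 0.1% DMSO median. H9 hESCs (pluripotent), 72h exposure, re-dosed with fresh media q24h; last 24-h spent media, deproteinized in 40% acetonitrile.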

A short description of test [4]: STM_H9_CystineISnorm_perc: Stemina devTOX quickPredict H9 human embryonic stem cell (hESC)-based Assay for Cystine (CYSS) Metabolite Biomarker, Normalized (AID 2283713; active means hit-call score of the fitted dose curve at least 0.9, where 1 is the maximum; inactive means score below 0.9). The essentials: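 UPLC-HRMS read-out: endogenous cystine peak area in spent medium, normalized to isotope-labeled internal standard and to median of 0.1% DMSO controls. Pluripotent H9 cells, 72h exposure, daily medium/compound replenishment; medium from last 24h sampled.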

A short description of test [5]: STM_H9_OrnCyssISnorm_ratio: Stemina devTOX quickPredict H9 human embryonic stem cell (hESC)-based Assay for Ornithine (ORN):Cystine (CYSS) Ratio (AID 2283714). The gist of the method:
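Ratio of internal-standard-normalized ornithine to cystine, measured by UPLC-HRMS in spent media from the last 24 h. H9 cells kept pluripotent, dosed 72 h with daily media and compound renewal; DMSO 0.1% serves as baseline.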

Test [6] can be described thus: CEETOX_H295R_MTT_cell_viability: Viability Assessment in the CeeTox HT-H295R MTT Assay (AID 2283718; active means hit-call score of the fitted dose curve at least 0.9, where 1 is the maximum; inactive means score below 0.9). The essentials:
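MTT reduction (0.5 mg/ml, 4 h at 37 C; absorbance at 570 and 650 nm) gave viability as background-corrected percent change versus controls. H295R cells had 48 h forskolin (10 uM) prestimulation, then 48 h chemical exposure at 0.1% DMSO.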

`c1ccc2n[nH]nc2c1`: the result in test [1] and in test [2] was inactive.
For `CCCCCCCCCC(=O)O`, the concentration at half-maximal activity (AC50) in test [1] was 65.8 µM (active). The result in test [2] was inactive.
In the case of `CN1C(=O)CC[C@H]1c1cccnc1`, the outcome in test [3], in test [4], in test [5] and in test [2] was inactive.
Take `O=C1O[C@H]([C@@H](O)CO)C(O)=C1O`: the compound was called inactive in test [1] and in test [2].
Take `O=CCCCC=O`: the compound was called inactive in test [1] and in test [2].
As for `OC12N=C(c3ccccc3)SC1Cc1cc(Cl)ccc12` (centres undefined), the call in test [6] was inactive. For the same compound, the AC50 in test [2] is 32.7 µM (active).
As to `O=C(O)c1ccccc1-n1cc(C(=O)O)c(=O)c2cc(Nc3c(F)cc(F)cc3Cl)c(Cl)cc21`, in test [2], the compound was called inactive.
Take `CC1(C)NC(=O)N(c2ccc([N+](=O)[O-])c(C(F)(F)F)c2)C1=O`: in test [1], the concentration at half-maximal activity (AC50) was 17.2 µM (active). Moreover, the call in test [2] was inactive.
As to `CC(C)(O)c1ccc(CNC(=O)c2cccnc2Oc2ccc3nonc3c2)cc1`, the outcome in test [6] and in test [2] was inactive.
Turning to `CC1=CC(=O)/C(=C(/C)O)C(=O)O1`, the call in test [1] and in test [2] was inactive.
Turning to `Cc1ccc(C(C)C)cc1`, the compound was called inactive in test [2].
As to `O=C(O)Cn1c(=O)n(Cc2ccc(Br)cc2F)c(=O)c2ccc(Cl)cc21`, the outcome in test [6] and in test [2] was inactive.
